The full list was thinned out, with hits kept by preference.
CD40 NFkB inh = inhibitors of CD40-induced NF-kB signaling, primary screen, BL2 cells, luciferase reporter, single point. CD40L-induced, 4 h. inhibition, % at 10 µM. hit rate 0.94% among 83,000. AID 1053188, 2014;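 active means mean inhibition of at least 50% with a set share of replicates also reaching that level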;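 further: 0% = neutral control wells and 100% = IKK inhibitor VII at 50 µM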
Numbers without * were called inactive; [ ] = dose if it differs, or a comment.

SMILES	CD40 NFkB inh
COc1ccc2c3c(n(C)c2c1)[C@@H](CO)N(C(=O)Nc1ccc(F)cc1)CC31CCN(C(=O)c2ccc3c(c2)OCO3)CC1	29.7[25 µM]
COc1ccc(/C=N/NC(=O)CCn2cnc3ccccc32)cc1	-6.5
COc1cccc(-c2ccc3n(c2=O)C[C@H]2[C@H](CO)[C@@H](C(=O)NC4CCC4)N(S(C)(=O)=O)[C@@H]32)c1	-9.6[25 µM]
O=C(C[C@@H]1C[C@H]2c3cc(NC(=O)NC4CCCCC4)ccc3O[C@H]2[C@H](CO)O1)NCC(F)(F)F	-3.9[25 µM]
CC(=NNC(=S)N1CCN(c2ccccn2)CC1)c1ccccn1	2.2
COc1ccccc1S(=O)(=O)N[C@H]1CC[C@@H](CCn2cc(C3CCCC3)nn2)O[C@@H]1CO	-17.6
COc1cc2c(cc1OC)CN(C(=O)c1ccc(-c3ccccc3)cc1)CC2	17.5
COc1ccc(S(=O)(=O)N(C)C[C@H]2Oc3ccc(NS(=O)(=O)c4c(C)noc4C)cc3C(=O)N([C@@H](C)CO)C[C@H]2C)cc1	-1.1[25 µM]
O=C1c2cccc3c([N+](=O)[O-])ccc(c23)C(=O)N1Cc1cccnc1	83.6*
O=C(c1ccc(F)cc1)N1CC(=O)N2[C@@H](CO)[C@H](c3ccc(C#CC4CCCC4)cc3)[C@@H]2C1	-2.4
O=C(Nc1cccc(Cl)c1)N1C[C@H]2[C@@H](c3ccccc31)[C@@H](CO)N2C(=O)C1CCCC1	5.2[25 µM]
O=C(C[C@H]1CC[C@H]2[C@@H](COC[C@H](O)CN2Cc2cc(F)ccc2F)O1)NCc1ccc(Oc2ccccc2)cc1	34.6[25 µM]
C[C@@H]1CN([C@@H](C)CO)C(=O)c2ccccc2-c2ccccc2CO[C@@H]1CN(C)Cc1ccc(C(F)(F)F)cc1	3.4
O=C(NCC(F)(F)F)[C@@H]1[C@@H](CO)[C@@H]2Cn3c(cccc3=O)[C@H]1N2CC1CCCC1	0.9
Cn1cnc(CCNC(=O)C[C@@H]2CC[C@@H]3[C@H](COC[C@@H](O)CN3C(=O)Nc3ccc(C(F)(F)F)cc3)O2)c1	51.7*[25 µM]
Cc1cc(NCCCn2ccnc2)n2ncc(-c3ccccc3)c2n1	88.4*
COc1cccc(S(=O)(=O)N2CC[C@@H]3[C@H](CO)Nc4ccc(-c5ccc(C#N)cc5)cc4[C@@H]32)c1	3.1[25 µM]
O=C(Nc1nccs1)[C@@H]1[C@@H](CO)[C@@H]2Cn3c(cccc3=O)[C@H]1N2C(=O)C1CC1	-8.8[25 µM]
CC(C)NC(=O)N1C[C@@H]2[C@H](c3ccccc31)[C@@H](CO)N2C(=O)C1CCCC1	5.5[25 µM]
CCC(=O)N1[C@H](CO)[C@@H](c2ccccc2)[C@@H]1CN(C)C(=O)CN1CCOCC1	-0.3[25 µM]
c1ccc(OCCNc2ccn3nc(-c4ccccc4)cc3n2)cc1	-62.0
COc1ccc(S(=O)(=O)N(C)C[C@@H]2Oc3ccc(NC(=O)Nc4ccc(F)cc4)cc3CC(=O)N([C@@H](C)CO)C[C@@H]2C)cc1	3.2
COc1ccc(NC(=O)Nc2ccc3c(c2)C(=O)N([C@@H](C)CO)C[C@@H](C)[C@H](CN(C)Cc2ccc(C(F)(F)F)cc2)OCCCC[C@@H](C)O3)cc1	6.8
C[C@@H]1CN([C@H](C)CO)C(=O)c2c(c3ccccc3n2C)-c2ccccc2CO[C@@H]1CN(C)C(=O)c1cc(Cl)cc(Cl)c1	59.9*[25 µM]
Cc1cccnc1Nc1ncnc(N)c1[N+](=O)[O-]	2.7
SMILES	CD40 NFkB inh
CC=Cc1ccc2n(c1=O)C[C@@H]1[C@@H](CO)[C@H](C(=O)N[C@@H](C)c3ccccc3)[C@H]2N1Cc1cncnc1 (mixture of isomers)	-9.2[25 µM]
COc1ccccc1CN1C[C@@H]2N[C@H](C1)C2c1ccc(-c2ccccc2OC)cc1 (stereo not given in full)	20.9[25 µM]
CC(=O)c1sc2ccccc2c1OC(=O)c1ccco1	-5.9
O=C(NCC[C@H]1CC[C@H](NS(=O)(=O)c2ccc(F)cc2)[C@H](CO)O1)Nc1ccc(Cl)cc1	-29.5
C[C@H](NC(=O)[C@@H]1[C@@H](CO)[C@@H]2Cn3c(cccc3=O)[C@H]1N2Cc1ccncc1)c1ccccc1	-0.6[25 µM]
CC(C)[C@@H](C)NC(=O)N(C)C[C@H]1OCc2ccccc2-c2c(n(C)c3ccccc23)C(=O)N([C@@H](C)CO)C[C@@H]1C	-3.2
CN1c2ccc(-c3cccc(F)c3)cc2[C@@H]2[C@@H](CCN2C(=O)C2CCCC2)[C@@H]1CO	19.5
Cc1ccc(O)c(N=Nc2ccccc2)n1	55.4*[25 µM]
CCc1nnc(NS(=O)(=O)c2ccc(Nc3ccc([N+](=O)[O-])c4nonc34)cc2)s1	16.1
CN1c2ccc(-c3cccc(F)c3)cc2[C@@H]2[C@@H](CCN2C(=O)C2CC2)[C@@H]1CO	19.5
COc1ccc(C#Cc2ccc([C@@H]3[C@H]4CN(C(=O)Nc5cccc(F)c5)CCCCN4[C@H]3CO)cc2)cc1	5.3[25 µM]
COc1ccc(S(=O)(=O)Nc2ccc3c(c2)C(=O)N([C@@H](C)CO)C[C@H](C)[C@H](CN(C)Cc2ccncc2)OCCCC[C@H](C)O3)cc1	2.8
O=C(C[C@@H]1CC[C@@H]2[C@H](COC[C@H](O)CN2Cc2cc(F)ccc2F)O1)NCc1ccc(Oc2ccccc2)cc1	63.4*[25 µM]
Oc1cc2c(cc1C(c1ccc(Br)cc1)N1CCCC1)OCO2 (stereo not given)	86.3*
CN1c2ccc(-c3cccc(F)c3)cc2[C@H]2[C@H](CCN2C(=O)C2CCC2)[C@H]1CO	37.7[25 µM]
Fc1ccc(NC2=NCCCCC2)cc1	8.1
O=C(Nc1ccccc1)N1C[C@H]2[C@@H](c3ccccc31)[C@@H](CO)N2C(=O)c1ccccc1F	-17.4
COC(=O)c1ccc(CSc2nnc(-c3ccccc3)n2C)o1	10.4
N#CC(Cc1ccc(O)cc1)c1ccc(O)cc1 (stereo not given)	12.2[25 µM]
CC(C)(C)[S@](=O)N1Cc2cc(C(=O)O)nc(-c3cccc(-c4cccc(F)c4)c3)c2[C@@H]1CCO	4.8
Cc1[nH]c2ccccc2c1C1=CC(=O)C=CC1=O	90.7*
COc1ccc(S(=O)(=O)Nc2ccc3c(c2)C(=O)N([C@@H](C)CO)C[C@@H](C)[C@@H](CN(C)Cc2ccc(C(F)(F)F)cc2)OCCCC[C@H](C)O3)cc1	73.4*[25 µM]
O=C(/C=C/c1ccccc1)CC(O)(c1ccccc1)C(F)(F)C(F)F (stereo not given)	55.5*
COc1ccc(C2C(=O)c3ccccc3C2=O)cc1	-8.8
CO[C@@H]1CN(C)C(=O)c2cc(NC(=O)C3CCCC3)ccc2OC[C@@H](C)N(C(=O)c2ccccc2)C[C@H]1C	-10.8
SMILES	CD40 NFkB inh
CC(C)c1cn(CC[C@@H]2CC[C@H](NC(=O)C3CCCCC3)[C@H](CO)O2)nn1	1.1
COCC(=O)N1C[C@@H]2[C@H](c3ccccc31)[C@H](CO)N2C(=O)NC(C)C	1.5[25 µM]
c1cc2nncn2nc1N1CCCC1	11.6
CCOC(=O)c1c(-c2ccc(C)o2)csc1NC(=O)CN1CCN(CC)CC1	-2.2
COc1ccccc1CN(C)C[C@@H]1OCc2ccccc2-c2c(n(C)c3ccccc23)C(=O)N([C@@H](C)CO)C[C@@H]1C	-7.9[25 µM]
CC(C)NC(=O)N1[C@H](CO)[C@H](c2ccc(C#CC3CCCC3)cc2)[C@@H]1C#N	-20.4
COC(=O)c1ccc(CSc2cc(C)c3ccccc3n2)o1	65.7*
CC(C)NC(=O)N(C)C[C@H]1Oc2ccc(NS(C)(=O)=O)cc2C(=O)N(C)C[C@H]1C	4.5
C/C=C/c1ccc2c(c1)[C@@H]1[C@@H](CCN1C(=O)Cc1ccncc1)[C@@H](CO)N2C	10.0[25 µM]
C[C@@H]1CN([C@@H](C)CO)C(=O)c2ccccc2-c2ccccc2CO[C@H]1CN(C)C(=O)N[C@H](C)c1ccccc1	-25.8[25 µM]
CNc1c2cccc(C)c2nc2c(C(=O)NCCN(C)C)cccc12	85.5*
C[C@H]1CCCCO[C@H](CN(C)Cc2ccc(C(F)(F)F)cc2)[C@@H](C)CN([C@@H](C)CO)C(=O)c2cc(NC(=O)Nc3cccc4ccccc34)ccc2O1	53.1*[25 µM]
CCc1cc2c(COC(=O)c3cc(S(=O)(=O)N4CCOCC4)ccc3F)cc(=O)oc2cc1O	50.9*
C[C@H]1CN([C@@H](C)CO)C(=O)c2ccccc2-c2ccccc2CO[C@H]1CN(C)Cc1ccc(Oc2ccccc2)cc1	59.1*[25 µM]
C[C@@H]1CN([C@@H](C)CO)C(=O)c2c(c3ccccc3n2C)-c2ccccc2CO[C@@H]1CN(C)C(=O)[C@H]1CCCN1C	2.2[25 µM]
Cc1ccc(C(=O)NCCN(C)C)c(C)c1	5.2
N#C[C@H]1[C@@H](c2ccccc2C2=CCCCC2)[C@@H](CO)N1C(=O)c1cccc(F)c1	1.8[25 µM]
COc1ccc(S(=O)(=O)N(C)C[C@@H]2Oc3ccc(NC(=O)CCC(F)(F)F)cc3C(=O)N([C@H](C)CO)C[C@H]2C)cc1	-3.8
C[C@@H]1CN(C)C(=O)c2cccnc2O[C@H]1CN(C)S(C)(=O)=O	35.3*
COc1cc(NC(=O)c2ccc(-c3c(C)noc3C)c3ccoc23)cc(OC)c1OC	1.8
C[C@H]1CN([C@@H](C)CO)C(=O)c2c(c3ccccc3n2C)-c2ccccc2CO[C@H]1CN(C)Cc1ccccc1	11.7

Screens: PubChem, Broad Institute
